Drawing on article PMC7862700, “An all-to-all approach to the identification of sequence-specific readers for epigenetic DNA modifications on cytosine”, this text covers binding signal for one sequence.

Common to all, as to assay: DAPPL (digital affinity profiling via proximity ligation, sequencing); 10 mM Tris-HCl pH 7.5, 50 mM NaCl, 1 mM DTT, 4% glycerol, room temperature, 30 min; GST-TFs on glutathione beads, 16-mer random dsDNA library, 0.1% formaldehyde crosslink after washing; high values mean tight binding
One assay concerns the target T1, FEV (Homo sapiens, UniProt Q99581 1-238).
T1 sequence: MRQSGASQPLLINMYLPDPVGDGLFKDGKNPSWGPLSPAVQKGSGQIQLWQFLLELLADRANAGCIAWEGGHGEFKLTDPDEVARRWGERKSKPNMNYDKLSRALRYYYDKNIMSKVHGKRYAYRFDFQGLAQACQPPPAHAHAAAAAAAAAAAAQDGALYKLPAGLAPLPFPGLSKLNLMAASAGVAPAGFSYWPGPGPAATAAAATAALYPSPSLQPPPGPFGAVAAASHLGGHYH
Particulars: protein: recombinant; tags: N-terminal GST; dsDNA, one strand shown. The essentials:
(§1)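 Binding signal is each hexamer's read frequency for a factor divided by its frequency in the tag-only sample. The factors were GST-fused human transcription factors from yeast, captured on glutathione beads, DNA-barcoded and pooled with that sample. Pools were incubated with 200 nmole of a random double-stranded 16-mer DNA library in Tris/NaCl/DTT/glycerol buffer at room temperature for 30 min, then washed, crosslinked with 0.1% formaldehyde, proximity-ligated with BsaI/T4 ligase (1 h, 37 °C), PCR-amplified and sequenced on an Illumina NextSeq500.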

The next assay has as its target ETV5 (Homo sapiens, UniProt P41161 1-510). The conditions noted are these: protein: recombinant; tags: N-terminal GST; dsDNA, one strand shown. The essentials: as §1
For another assay, the target named is HSF1 (Homo sapiens, UniProt Q00613 1-529). Particulars: protein: recombinant; tags: N-terminal GST; chain copies: 3; dsDNA, one strand shown. The method, boiled down: as §1
Sequence of HSF1 (Q00613 whole entry): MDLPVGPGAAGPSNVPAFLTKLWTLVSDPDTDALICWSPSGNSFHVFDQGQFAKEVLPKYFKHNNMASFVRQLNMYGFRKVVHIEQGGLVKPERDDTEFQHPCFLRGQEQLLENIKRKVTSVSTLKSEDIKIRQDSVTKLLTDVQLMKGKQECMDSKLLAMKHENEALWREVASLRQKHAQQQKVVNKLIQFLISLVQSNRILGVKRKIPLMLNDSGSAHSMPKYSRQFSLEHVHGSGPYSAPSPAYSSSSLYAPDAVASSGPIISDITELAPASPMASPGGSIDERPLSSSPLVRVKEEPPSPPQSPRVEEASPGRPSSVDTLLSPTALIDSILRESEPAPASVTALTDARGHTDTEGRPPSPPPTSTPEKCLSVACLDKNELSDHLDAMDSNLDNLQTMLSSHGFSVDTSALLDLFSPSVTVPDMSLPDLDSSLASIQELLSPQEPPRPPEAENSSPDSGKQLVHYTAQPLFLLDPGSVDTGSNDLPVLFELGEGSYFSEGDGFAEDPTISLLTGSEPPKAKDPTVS
A further assay concerns the target T2, SPIC (Homo sapiens, UniProt Q8N5J4 1-248).
T2 sequence: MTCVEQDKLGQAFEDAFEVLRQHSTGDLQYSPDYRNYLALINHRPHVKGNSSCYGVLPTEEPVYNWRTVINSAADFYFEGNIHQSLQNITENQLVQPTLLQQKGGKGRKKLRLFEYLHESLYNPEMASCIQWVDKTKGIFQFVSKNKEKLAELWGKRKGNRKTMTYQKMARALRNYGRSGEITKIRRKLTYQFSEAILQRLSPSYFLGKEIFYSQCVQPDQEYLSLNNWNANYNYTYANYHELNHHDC
Particulars: protein: recombinant; tags: N-terminal GST; dsDNA, one strand shown. The method, boiled down:
as §1

The next assay has as its target ELF4 (Homo sapiens, UniProt Q99607 1-663). The conditions noted are these: protein: recombinant; tags: N-terminal GST; dsDNA, one strand shown. The method, boiled down:
as §1

A further assay deals with T3, ELK4 (Homo sapiens, UniProt P28324-2 1-405).
T3 sequence: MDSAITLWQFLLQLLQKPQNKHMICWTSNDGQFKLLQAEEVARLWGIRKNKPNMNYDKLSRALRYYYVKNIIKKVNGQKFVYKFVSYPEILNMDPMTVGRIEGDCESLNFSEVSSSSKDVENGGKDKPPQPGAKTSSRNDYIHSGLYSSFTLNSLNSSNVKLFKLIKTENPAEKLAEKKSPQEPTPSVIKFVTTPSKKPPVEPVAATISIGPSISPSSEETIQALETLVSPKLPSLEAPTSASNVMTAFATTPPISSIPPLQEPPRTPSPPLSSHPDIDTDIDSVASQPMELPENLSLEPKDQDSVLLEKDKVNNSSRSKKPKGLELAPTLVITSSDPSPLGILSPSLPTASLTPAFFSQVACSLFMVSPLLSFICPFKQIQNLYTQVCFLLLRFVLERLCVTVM
Particulars: protein: recombinant; tags: N-terminal GST; dsDNA, one strand shown. The method, boiled down:
as §1

A further assay has as its target T4, ETV2 (Homo sapiens, UniProt O00321 1-342).
T4 sequence: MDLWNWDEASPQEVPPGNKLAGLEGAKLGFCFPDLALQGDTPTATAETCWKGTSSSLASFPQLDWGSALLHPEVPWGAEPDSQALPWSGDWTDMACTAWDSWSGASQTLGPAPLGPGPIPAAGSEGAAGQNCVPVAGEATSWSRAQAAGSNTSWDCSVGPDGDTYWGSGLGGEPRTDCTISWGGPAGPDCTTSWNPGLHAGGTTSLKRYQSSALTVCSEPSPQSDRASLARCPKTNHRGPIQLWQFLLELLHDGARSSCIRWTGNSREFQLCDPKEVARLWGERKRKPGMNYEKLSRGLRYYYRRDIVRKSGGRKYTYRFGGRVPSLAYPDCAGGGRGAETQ
The conditions noted are these: protein: recombinant; tags: N-terminal GST; dsDNA, one strand shown. The essentials: as §1

Another assay deals with T5, ELF3 (Homo sapiens, UniProt P78545 1-371).
T5 sequence: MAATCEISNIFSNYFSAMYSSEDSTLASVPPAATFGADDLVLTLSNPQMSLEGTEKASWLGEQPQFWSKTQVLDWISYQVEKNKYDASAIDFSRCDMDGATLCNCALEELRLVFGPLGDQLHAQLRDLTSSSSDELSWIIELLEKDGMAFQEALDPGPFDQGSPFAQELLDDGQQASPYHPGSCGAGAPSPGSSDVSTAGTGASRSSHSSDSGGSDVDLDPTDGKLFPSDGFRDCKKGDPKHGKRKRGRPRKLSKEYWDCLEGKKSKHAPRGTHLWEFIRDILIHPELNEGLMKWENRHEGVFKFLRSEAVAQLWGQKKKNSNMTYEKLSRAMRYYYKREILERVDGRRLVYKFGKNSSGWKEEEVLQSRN
The conditions noted are these: protein: recombinant; tags: N-terminal GST; dsDNA, one strand shown. The essentials:
as §1

For another assay, the target named is CRX (Homo sapiens, UniProt O43186 1-299). The conditions noted are these: protein: recombinant; tags: N-terminal GST; dsDNA, one strand shown. The method, boiled down: as §1
Sequence of CRX (O43186 whole entry): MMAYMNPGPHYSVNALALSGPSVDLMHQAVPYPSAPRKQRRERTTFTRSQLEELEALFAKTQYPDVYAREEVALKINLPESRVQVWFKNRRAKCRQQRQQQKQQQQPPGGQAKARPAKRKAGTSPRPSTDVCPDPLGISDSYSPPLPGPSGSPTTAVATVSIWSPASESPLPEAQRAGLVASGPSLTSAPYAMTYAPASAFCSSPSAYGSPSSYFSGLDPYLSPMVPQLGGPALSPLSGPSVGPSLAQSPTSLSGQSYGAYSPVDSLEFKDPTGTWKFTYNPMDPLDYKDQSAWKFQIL
The target in the next assay is ETV1 (Homo sapiens, UniProt P50549 1-477). The conditions noted are these: protein: recombinant; tags: N-terminal GST; dsDNA, one strand shown. The method, boiled down:
as §1

The target in the next assay is T6, ERF (Homo sapiens, UniProt P50548 1-548).
T6 sequence: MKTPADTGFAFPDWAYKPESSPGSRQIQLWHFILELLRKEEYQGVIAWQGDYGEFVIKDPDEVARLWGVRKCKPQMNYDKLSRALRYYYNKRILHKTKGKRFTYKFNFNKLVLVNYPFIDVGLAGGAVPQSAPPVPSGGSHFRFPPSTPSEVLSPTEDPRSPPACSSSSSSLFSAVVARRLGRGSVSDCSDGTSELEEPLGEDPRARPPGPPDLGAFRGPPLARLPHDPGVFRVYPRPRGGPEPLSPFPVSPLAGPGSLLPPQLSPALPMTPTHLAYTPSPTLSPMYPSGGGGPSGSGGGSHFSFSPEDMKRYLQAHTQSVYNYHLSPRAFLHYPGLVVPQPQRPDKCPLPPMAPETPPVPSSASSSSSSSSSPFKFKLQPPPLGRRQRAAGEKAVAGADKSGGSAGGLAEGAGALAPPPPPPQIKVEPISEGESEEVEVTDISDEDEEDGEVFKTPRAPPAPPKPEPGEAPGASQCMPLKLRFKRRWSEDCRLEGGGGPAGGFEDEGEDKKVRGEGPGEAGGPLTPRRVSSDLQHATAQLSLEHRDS
Particulars: protein: recombinant; tags: N-terminal GST; dsDNA, one strand shown. The method, boiled down:
as §1

For the next assay, the target named is T7, ETV3L (Homo sapiens, UniProt Q6ZN32 1-361).
T7 sequence: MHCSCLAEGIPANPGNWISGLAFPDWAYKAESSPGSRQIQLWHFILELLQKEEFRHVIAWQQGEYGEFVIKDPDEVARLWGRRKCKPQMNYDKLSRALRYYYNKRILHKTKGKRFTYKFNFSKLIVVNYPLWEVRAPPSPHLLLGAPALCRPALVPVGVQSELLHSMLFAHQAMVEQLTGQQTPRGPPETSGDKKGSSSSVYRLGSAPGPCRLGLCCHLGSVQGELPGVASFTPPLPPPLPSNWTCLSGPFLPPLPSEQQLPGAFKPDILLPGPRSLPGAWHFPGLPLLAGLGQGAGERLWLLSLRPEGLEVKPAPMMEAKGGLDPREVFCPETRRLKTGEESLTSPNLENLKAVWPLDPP
The conditions noted are these: protein: recombinant; tags: N-terminal GST; dsDNA, one strand shown. The essentials:
as §1

Another assay concerns the target T8, ETS2 (Homo sapiens, UniProt P15036 1-469).
T8 sequence: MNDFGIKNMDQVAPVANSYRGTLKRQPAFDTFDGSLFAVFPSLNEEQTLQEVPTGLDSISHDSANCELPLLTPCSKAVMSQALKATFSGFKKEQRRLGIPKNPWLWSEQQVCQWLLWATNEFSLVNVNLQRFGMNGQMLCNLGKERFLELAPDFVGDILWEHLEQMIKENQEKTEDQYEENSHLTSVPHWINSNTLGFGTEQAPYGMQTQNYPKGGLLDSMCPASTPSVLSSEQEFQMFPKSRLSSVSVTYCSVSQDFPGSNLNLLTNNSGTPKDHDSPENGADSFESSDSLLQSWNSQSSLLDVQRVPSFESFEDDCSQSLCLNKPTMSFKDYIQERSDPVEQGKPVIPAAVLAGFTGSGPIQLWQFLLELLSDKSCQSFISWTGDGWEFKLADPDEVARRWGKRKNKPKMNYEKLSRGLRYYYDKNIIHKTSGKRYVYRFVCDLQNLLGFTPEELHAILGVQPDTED
The conditions noted are these: protein: recombinant; tags: N-terminal GST; dsDNA, one strand shown. The method, boiled down:
as §1

A further assay deals with T9, SPDEF (Homo sapiens, UniProt O95238 1-335).
T9 sequence: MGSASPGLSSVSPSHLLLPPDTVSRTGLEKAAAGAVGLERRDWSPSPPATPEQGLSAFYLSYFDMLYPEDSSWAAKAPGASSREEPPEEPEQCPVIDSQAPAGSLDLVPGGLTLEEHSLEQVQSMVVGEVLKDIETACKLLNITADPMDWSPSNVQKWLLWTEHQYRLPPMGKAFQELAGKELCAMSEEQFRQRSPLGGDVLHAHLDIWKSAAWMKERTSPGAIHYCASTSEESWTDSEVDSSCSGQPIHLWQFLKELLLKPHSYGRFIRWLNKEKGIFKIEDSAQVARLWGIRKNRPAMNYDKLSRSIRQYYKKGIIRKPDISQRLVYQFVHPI
Particulars: protein: recombinant; tags: N-terminal GST; dsDNA, one strand shown. The essentials: as §1

Another assay addresses T10, ETV7 (Homo sapiens, UniProt Q9Y603 1-341).
T10 sequence: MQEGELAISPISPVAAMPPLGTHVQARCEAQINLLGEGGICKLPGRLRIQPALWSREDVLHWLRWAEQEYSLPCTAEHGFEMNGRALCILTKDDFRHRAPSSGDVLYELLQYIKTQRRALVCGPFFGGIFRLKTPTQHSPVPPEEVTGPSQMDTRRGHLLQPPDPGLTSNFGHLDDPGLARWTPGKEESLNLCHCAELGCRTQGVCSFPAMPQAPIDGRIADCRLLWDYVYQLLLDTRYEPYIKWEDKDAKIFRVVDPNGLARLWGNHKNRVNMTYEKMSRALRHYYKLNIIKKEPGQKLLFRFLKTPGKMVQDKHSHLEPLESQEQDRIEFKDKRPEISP
Particulars: protein: recombinant; tags: N-terminal GST; dsDNA, one strand shown. The essentials: as §1

The next assay has as its target T11, ELF5 (Homo sapiens, UniProt Q9UKW6-2 1-255).
T11 sequence: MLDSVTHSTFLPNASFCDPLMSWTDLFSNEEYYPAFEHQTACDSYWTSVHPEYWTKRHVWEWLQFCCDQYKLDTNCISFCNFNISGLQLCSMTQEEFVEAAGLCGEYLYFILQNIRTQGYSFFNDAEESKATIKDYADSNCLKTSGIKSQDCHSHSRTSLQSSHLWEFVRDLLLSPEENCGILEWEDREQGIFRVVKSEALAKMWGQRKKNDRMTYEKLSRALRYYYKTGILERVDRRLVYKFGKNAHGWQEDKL
Particulars: protein: recombinant; tags: N-terminal GST; dsDNA, one strand shown. The essentials: as §1

In the next assay the target is T12, ETV3 (Homo sapiens, UniProt P41162-2 1-143).
T12 sequence: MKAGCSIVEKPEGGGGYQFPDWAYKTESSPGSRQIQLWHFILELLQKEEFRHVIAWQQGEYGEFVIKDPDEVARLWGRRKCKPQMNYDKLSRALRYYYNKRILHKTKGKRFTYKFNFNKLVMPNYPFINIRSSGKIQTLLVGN
Particulars: protein: recombinant; tags: N-terminal GST; dsDNA, one strand shown. The essentials: as §1

Another assay concerns the target ETV6 (Homo sapiens, UniProt P41212 1-452). The conditions noted are these: protein: recombinant; tags: N-terminal GST; dsDNA, one strand shown. The essentials: as §1

Sequence of ELF4 (Q99607 whole entry): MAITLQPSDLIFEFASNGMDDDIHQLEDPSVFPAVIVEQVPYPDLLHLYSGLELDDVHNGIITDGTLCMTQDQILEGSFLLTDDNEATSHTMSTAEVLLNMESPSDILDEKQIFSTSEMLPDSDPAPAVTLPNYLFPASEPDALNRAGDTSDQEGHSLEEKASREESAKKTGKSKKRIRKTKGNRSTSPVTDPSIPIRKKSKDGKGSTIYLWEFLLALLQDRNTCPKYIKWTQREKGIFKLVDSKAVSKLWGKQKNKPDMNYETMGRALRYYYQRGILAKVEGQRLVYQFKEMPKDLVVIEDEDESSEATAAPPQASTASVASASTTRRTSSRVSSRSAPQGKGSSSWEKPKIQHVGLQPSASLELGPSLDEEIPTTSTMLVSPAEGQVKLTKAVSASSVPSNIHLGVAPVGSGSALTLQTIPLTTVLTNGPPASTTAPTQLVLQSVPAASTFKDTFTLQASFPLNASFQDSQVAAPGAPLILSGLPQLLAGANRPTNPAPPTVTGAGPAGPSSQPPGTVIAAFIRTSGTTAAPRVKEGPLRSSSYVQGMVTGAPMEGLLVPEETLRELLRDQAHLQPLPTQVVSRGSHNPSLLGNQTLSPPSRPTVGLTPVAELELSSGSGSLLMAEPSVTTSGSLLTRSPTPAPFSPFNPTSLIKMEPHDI
Sequence of ETV5 (P41161 whole entry): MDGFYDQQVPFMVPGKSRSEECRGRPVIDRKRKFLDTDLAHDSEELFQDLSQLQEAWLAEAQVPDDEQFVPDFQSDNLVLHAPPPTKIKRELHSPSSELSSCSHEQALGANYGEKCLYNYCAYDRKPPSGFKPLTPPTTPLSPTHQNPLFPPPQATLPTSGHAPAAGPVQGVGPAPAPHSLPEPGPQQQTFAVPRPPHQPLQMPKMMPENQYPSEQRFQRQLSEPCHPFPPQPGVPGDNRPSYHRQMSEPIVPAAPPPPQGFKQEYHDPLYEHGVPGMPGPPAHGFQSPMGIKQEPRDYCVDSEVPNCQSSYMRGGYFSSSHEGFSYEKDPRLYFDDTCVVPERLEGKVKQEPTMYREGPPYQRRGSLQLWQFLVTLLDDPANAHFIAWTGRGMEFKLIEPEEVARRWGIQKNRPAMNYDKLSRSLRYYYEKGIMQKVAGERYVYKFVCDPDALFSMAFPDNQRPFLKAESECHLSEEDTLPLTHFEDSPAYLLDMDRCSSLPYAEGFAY
Sequence of ETV6 (P41212 whole entry): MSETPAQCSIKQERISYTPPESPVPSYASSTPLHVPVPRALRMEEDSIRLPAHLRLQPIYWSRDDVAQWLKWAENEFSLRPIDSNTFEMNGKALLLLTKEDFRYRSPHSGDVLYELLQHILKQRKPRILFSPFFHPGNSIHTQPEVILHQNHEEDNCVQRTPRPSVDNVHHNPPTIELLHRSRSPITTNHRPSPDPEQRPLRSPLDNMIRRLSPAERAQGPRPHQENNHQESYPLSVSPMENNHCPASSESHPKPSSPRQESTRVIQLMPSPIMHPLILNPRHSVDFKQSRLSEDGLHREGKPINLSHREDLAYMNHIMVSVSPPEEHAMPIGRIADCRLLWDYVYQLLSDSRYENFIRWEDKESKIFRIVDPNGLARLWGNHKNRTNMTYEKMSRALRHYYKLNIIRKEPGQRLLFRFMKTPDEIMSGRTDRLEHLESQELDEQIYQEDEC
Sequence of ETV1 (P50549 whole entry): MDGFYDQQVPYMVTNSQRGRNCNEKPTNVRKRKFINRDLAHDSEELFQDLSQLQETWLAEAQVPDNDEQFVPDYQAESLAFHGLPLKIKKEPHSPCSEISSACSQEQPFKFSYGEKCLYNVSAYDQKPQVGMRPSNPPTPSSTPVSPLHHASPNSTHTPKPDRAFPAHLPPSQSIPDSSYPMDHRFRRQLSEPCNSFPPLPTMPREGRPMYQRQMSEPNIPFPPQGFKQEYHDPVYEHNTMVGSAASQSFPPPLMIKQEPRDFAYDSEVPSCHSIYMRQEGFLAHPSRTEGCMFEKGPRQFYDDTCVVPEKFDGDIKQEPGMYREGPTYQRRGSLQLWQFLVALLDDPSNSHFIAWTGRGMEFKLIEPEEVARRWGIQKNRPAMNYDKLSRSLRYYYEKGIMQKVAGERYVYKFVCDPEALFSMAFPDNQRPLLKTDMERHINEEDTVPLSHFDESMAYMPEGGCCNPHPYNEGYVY

On to AATCCT, for which the binding signal in the assay with FEV was 1.32 fold enrichment (6-mer frequency, TF over GST control); with ETV5, 1.43 fold enrichment (6-mer frequency, TF over GST control); with HSF1 it was 2.25 fold enrichment (6-mer frequency, TF over GST control); with SPIC, 1.3 fold enrichment (6-mer frequency, TF over GST control); with ELF4, 1.27 fold enrichment (6-mer frequency, TF over GST control); in the assay with ELK4, 1.33 fold enrichment (6-mer frequency, TF over GST control). Also, the binding signal was 1.34 fold enrichment (6-mer frequency, TF over GST control) with ETV2; 1.25 fold enrichment (6-mer frequency, TF over GST control) with ELF3; 3.32 fold enrichment (6-mer frequency, TF over GST control) in the assay with CRX; 1.35 fold enrichment (6-mer frequency, TF over GST control) with ETV1; 1.21 fold enrichment (6-mer frequency, TF over GST control) in the assay with ERF; 1.24 fold enrichment (6-mer frequency, TF over GST control) with ETV3L. In addition, the binding signal with ETS2 was 1.32 fold enrichment (6-mer frequency, TF over GST control); with SPDEF, 1.45 fold enrichment (6-mer frequency, TF over GST control); with ETV7 it was 1.41 fold enrichment (6-mer frequency, TF over GST control); with ELF5, 1.61 fold enrichment (6-mer frequency, TF over GST control); in the assay with ETV3, 1.37 fold enrichment (6-mer frequency, TF over GST control); in the assay with ETV6 it was 1.29 fold enrichment (6-mer frequency, TF over GST control).
